Pf Dd2 growth: qHTS Primary assay for Inhibitors of Plasmodium falciparum Dd2 growth in vitro | 120,000 compounds, 4.3% hits | Potency, µM (series often up to 28.9 µM), for inactives: top-dose activity, negative = inhibition, most hits filed as inhibitors | P. falciparum Dd2 growth, SYBR Green, 72 h; active means well fitted inhibition curve with a large enough effect;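 further: plate controls were DMSO vehicle for no effect and reference drug for full effect; nearly all actives have a fitted effect of over 65% in size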
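Infected erythrocytes (Dd2, 0.3% parasitemia, 2.5% hematocrit final) are added to compound in RPMI-1640/Albumax II medium, grown 72 h at 37C in low oxygen, then lysed with saponin/Triton-X containing SYBR Green and read by fluorescence.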
* = called active by the depositor; i = inactive; [ ] = another dose, or the depositor's remark. The full list was thinned out, with hits kept by preference. Potency means the concentration at half of the fitted maximal effect.

SMILES	Pf Dd2 growth
O=Cc1ccccc1-c1ccccn1	12%[44.1 µM]
CCCNC(=O)N(C1CCOCC1)C1CCN(C(=O)c2cccc(C(F)(F)F)c2)CC1	7%
CC(=O)Nc1ccc2n(c1=O)C[C@H]1C[C@@H]2CN(C(=O)c2ccccn2)C1	-18%[44.1 µM]
Cc1nc(-c2ccccc2Br)cc([C@H]2CN3CC[C@H]2C[C@@H]3CNC(=O)CSCC(=O)O)n1	-19%
Cc1nn(-c2cccc(Br)c2)c(C)c1[C@@H]1C=C[C@@H](NS(C)(=O)=O)C1	-3%[44.1 µM]
O=C(NCCc1ccccn1)c1ccc(-c2nnc3ccc(NC(=O)C4CCC4)cn23)cc1	0.56µM*
CCCCN(C)C(=O)c1ccc2c(c1)N(Cc1cccc(F)c1)C(=O)c1ccccc1S2	i
CCS(=O)(=O)c1ncc(N(Cc2ccco2)Cc2ccccc2F)c(C(=O)Nc2cccc(Cl)c2)n1	4µM*
COc1cccc(NC(=O)CSC2=Nc3ccccc3C3=NC(CC(=O)NCc4cccs4)C(=O)N23)c1 (stereo unspecified)	i
COc1ccccc1-c1cc(C(=O)N(C)C)c2cnn(C)c2n1	11%
NC(=O)[C@H](CC1CCCCC1)NC(=O)[C@@H]1CN(C(=O)Nc2ccccc2)CCN1C(=O)C1CCNCC1	8%
Cc1cc(C)c(S(=O)(=O)c2nnn3c2nc(NCCCOC(C)C)c2ccccc23)c(C)c1	-20%
COc1ccc(C2(c3nc(C4CC(=O)N(C5CCCCC5)C4)no3)CC2)cc1 (stereo unspecified)	11µM*
Cc1ccc(Cl)cc1N(C)C(=O)c1cc2c(Cl)nc3ccccc3c2s1	20%
O=C(CC1CCCCC1)N1CCN(c2cc(-c3ccccc3)[nH]n2)CC1	-8%
O=C(NCc1ccco1)c1ccc2c(c1)N(Cc1ccc(Cl)cc1)C(=O)c1ccccc1S2(=O)=O	i
CC1=NOC2(CCCN(C(=O)c3ccccn3)C2)C1 (stereo unspecified)	11%[44.1 µM]
Cc1nn2c(c1-c1ccccc1C(N)=O)N(C(=O)Cc1cccc(F)c1)CCC2	13%[44.1 µM]
COc1ccc(CC(=O)N2CC[C@H]3CC(=O)N(C4CC4)CC[C@H]3C2)cc1	i
CC(C)c1noc(-c2cn(C3CCN(C(=O)c4cccc5[nH]ccc45)CC3)nn2)n1	-4%
O=C1CCC2(CCCN(C(=O)c3ccnc(-n4cnnc4)c3)C2)CN1CC1CC1 (stereo unspecified)	3%
Cc1ccc(NC(=O)Cn2ccn3nc(-c4ccccc4)c(CO)c3c2=O)c(Cl)c1	26%
Cc1nnc(N2CCC(C(=O)NC3CCCCC3)CC2)c2nn(-c3ccc(Cl)cc3)c(C)c12	12%
c1ccc(-c2noc(-c3cncnc3Nc3ccc4c(c3)OCO4)n2)cc1	5.6µM*
Cc1nc(-c2c3n(c(=O)n(CC(=O)Nc4ccc(F)cc4F)c2=O)CCCC3)no1	-24%
SMILES	Pf Dd2 growth
Cc1ccc(NC(=O)C2CCCN2S(=O)(=O)c2cccc3nsnc23)c(C)c1 (stereo unspecified)	i
CCOC(=O)c1[nH]c(C)c(CCC(=O)NCc2ccc(OC)cc2)c1C	-6%
Cc1noc(C)c1CCCNC(=O)c1ccc(N2CCN(CC3CC3)CC2)nc1	-12%
COC(=O)[C@@H]1Cc2ncn(C)c2CN1C(=O)c1ccc(OC)cc1	14%[44.1 µM]
Cc1oc(-c2ccccc2Cl)nc1CSc1nncn2c1cc1occc12	-23%
CNC(=O)CCn1ncc2cc(OCc3ccccc3-c3cc(F)ccc3C)ccc21	3.2µM*
CS(=O)(=O)N1CC[C@H](C(=O)NNC(=O)Cc2ccccc2)C1	-5%[44.1 µM]
CCN(CC)S(=O)(=O)c1ccc(C(=O)NCCSc2c(-c3ccc(OC)cc3)[nH]c3ccccc23)cc1	7.9µM*
COc1cccc(-c2cc3c(=O)n(CCNC(=O)c4ccccc4F)ccn3n2)c1	13µM*
COc1ccc(-c2noc(-c3cccn3CC(=O)Nc3cc(Cl)c(OC)cc3OC)n2)cc1F	27%
COc1ccccc1C(=O)Nc1c(C(=O)N(CCN(C)C)Cc2ccco2)oc2ccccc12	6.3µM*
COCCC(=O)N1C[C@@H](Oc2ccccc2)C[C@@H]1C(=O)N1CCOCC1	25%
CCn1cc(S(=O)(=O)c2ccc(C)cc2C)c(=O)c2cc(F)c(N3CCCCC3)cc21	11µM*
Cc1ccccc1C(=O)NCc1nnc2c(-c3nc(C(C)C)no3)cccn12	i
CCC1CN(C(=O)N2CCC(C(=O)NCCN(CC)CC)CC2)c2cc(C)ccc2O1 (stereo unspecified)	i
CCOC(=O)C1(Cc2ccccc2)CCCN(S(=O)(=O)c2ccc(OC)c(OC)c2)C1 (stereo unspecified)	i
CCc1ccccc1Nc1nn2c(=O)c3ccc(C(=O)Nc4cc(C)cc(C)c4)cc3nc2s1	-2%
O=C(O)C1(Oc2ccc3ccccc3c2)CCN(Cc2ccc(CO)o2)CC1	-6%
CC(C)C1=NOC2(CCN(C(=O)c3ccccn3)C2)C1 (stereo unspecified)	11%[44.1 µM]
N#C/C(=C\c1c(Oc2ccc(Br)cc2)nc2ccccn2c1=O)c1nc2ccccc2s1	6%
COc1ccc(-c2noc(-c3cccn3CC(=O)N3CCN(c4ccccc4F)CC3)n2)cc1F	2.5µM*
O=c1[nH]c(C2CCCN(CC3CCCCC3)C2)nn1-c1ccccc1 (stereo unspecified)	i
COc1ccc(S(=O)(=O)c2c(Nc3ccccc3F)sc(C(=O)c3cccc(OC)c3)c2N)cc1	11µM*
CC1(c2noc(C3(C)CCOCC3)n2)CCNCC1	i
Cc1ccc(CNC(=O)CC2CCCN(c3cnn(C)c(=O)c3)C2)cc1 (stereo unspecified)	5%
SMILES	Pf Dd2 growth
c1ccc(-c2cnc(Nc3cncnc3)c3c2CCO3)cc1	-12%[44.1 µM]
COc1ccc(S(=O)(=O)c2c(O)c3ccc(C(=O)NCc4ccc(F)cc4)cc3[nH]c2=O)cc1	-17%
O=C1Nc2ccccc2C2(CCN(C(=O)c3ccccc3)C2)O1 (stereo unspecified)	-5%[44.1 µM]
O[C@]12CCNC[C@H]1CN(Cc1cccc(N3CCOCC3)c1)CC2	-4%
O=C(CN1C(=O)C2(SCC(=O)N2c2ccccc2)c2ccccc21)NCCc1ccccc1 (stereo unspecified)	16%
Cc1nc(NCCc2nc3ccccc3n2C)cc(C2CC(O)C2)n1 (stereo unspecified)	-11%
COc1cc(F)ccc1-c1cc(C(=O)NCc2c(C)cc(C)[nH]c2=O)c2c(c1)N(C(C)C)CCO2	-27%
COc1ccccc1CCC(=O)N1CCC(Cc2nncn2C)CC1	-8%
N#Cc1cccc(C(=O)N2CCC3(CC2)CN(C2CCC2)CC3CO)c1 (stereo unspecified)	-10%
CNC(=O)[C@@H]1C[C@H](Oc2cccnc2)CN1C(=O)C1CCCC1	2%
CCOc1ccccc1CNCc1c(C(=O)O)n(Cc2ccccc2)c2cc(OC)ccc12	-17%
C#CCN(CC=C)Cc1cnc(S(=O)(=O)CC)n1CCCc1ccccc1	i
COc1ccc(CCC(=O)NCc2ccc3c(c2)CCN3C(=O)c2ccc(C)cc2)cc1	21%
Cc1cn2nc(C(=O)NCc3ccc(F)cc3F)cc2c(=O)[nH]1	3.2µM*
COc1ccc(-c2nnc3ccc(Nc4cccc(OC)c4)nn23)nc1	10µM*

Source: PubChem BioAssay (National Center for Advancing Translational Sciences (NCATS))
